SMILES strings stand for the structures. Inconclusive results are not listed. A call without a number means that no potency is given here. The source made the active and inactive calls. Calls come from the whole dose curve; as a rule, active = well fitted inhibition curve with a large enough effect; inconclusive = small, poorly fitted or top-dose-only effect; inactive = no such curve, though single readings can be large or run the other way.

For 38 compounds, Potency and activity change, negative = cell killing results are on record in PubChem BioAssay (NCATS).
Potency is the fitted concentration of half-maximal effect.

The test can be described thus: Primary qHTS for inhibitors of nuclear receptor binding SET domain protein 2 (NSD2) in an RCH-ACV wild type WT cells (2C) (AID 1645877). Note: nearly all actives have a fitted effect of over 70% in size. The note with it: RCH-ACV (leukaemia line) NSD2 WT (2C) viability, CellTiter-Glo, 72 h; series mostly up to 44.9 µM. (In general: qHTS replaces the single test concentration by a dilution series.)
With `CC(=O)Nc1ccc(OCCOCCOc2ccc(NC(C)=O)cc2)cc1`, the Potency entry is “inactive”.
In the case of `NC(N)=NCCN1CCCCCCC1`, the activity change, negative = cell killing is 1.99% [at 0.588 µM] (inactive).
`NC(=O)CC[C@@H](N)C(=O)O`: the Potency entry is “inactive”.
On to `CC(C)c1cc2c(cc1S(=O)(=O)O)[C@@]1(C)CCC[C@@](C)(C(=O)O)[C@@H]1CC2`, for which the Potency entry is “inactive”.
Still for that read-out and setting: with `C[N+](C)(C)CC(O)CC(=O)[O-]` (stereo not drawn) the entry was “inactive”; with `O=C1C(c2[nH]c3ccccc3c2O)=Nc2ccccc21`, “inactive”.
Regarding `NCC1CCC(C(=O)Oc2ccc(CCC(=O)O)cc2)CC1` (stereo not drawn), the Potency result is “inactive”.
The same measure, in the same setting: then `CNCc1ccccc1`, with “inactive”; and `O=C(Cn1ccnc1[N+](=O)[O-])NCCO`, with “inactive”; and `CCOC(=O)[C@H](CCc1ccccc1)N[C@@H](C)C(=O)N1CCC[C@H]1C(=O)O`, with “inactive”.
Still for that read-out and setting: then `CN1CCCN=C1COC(=O)C(O)(c1ccccc1)C1CCCCC1` (stereo not drawn), with “inactive”.
For `COC(=O)N/N=C/c1c[n+]([O-])c2ccccc2[n+]1[O-]`, the Potency was 7.5 µM (active).
Consider `O=C(O)c1ccccc1C(=O)Nc1ccc(S(=O)(=O)Nc2nccs2)cc1`, for which the Potency result is “inactive”.
Still for that read-out and setting: then `C[N+](C)(C)CC[N+]1(C)Cc2c(Cl)c(Cl)c(Cl)c(Cl)c2C1`, with “inactive”.
On to `CN(C(=O)c1c(O)c2ccccc2n(C)c1=O)c1ccccc1`, for which the Potency result was “inactive”.
The same measure, in the same setting: then `CC[C@]12CCCN3CCc4c(n(c5ccccc45)[C@@](O)(C(=O)OC)C1)[C@@H]32`, with “inactive”.
Still for that read-out and setting: with `Cc1[nH]c(C)c(Cl)c(=O)c1Cl` the entry was “inactive”; with `CC(C)(C)NCC(O)COc1cccc2c1CCC(=O)N2` (stereo not drawn), “inactive”.
Same read-out and setting: with `Cc1cc(C)c(NC(=O)CN(CC(=O)O)CC(=O)O)c(C)c1Br` the entry was “inactive”.
With `COc1ccc(C(=O)NCc2ccc(OCCN(C)C)cc2)cc1OC`, the Potency entry was “inactive”.
The same measure, in the same setting: then `CCN(CC)CCc1nc(-c2ccccc2)no1`, with “inactive”; and `CCCCCC(C)N` (stereo not drawn), with “inactive”.
Still for that read-out and setting: with `NC(=O)N[C@@H](CCC(=O)O)C(=O)O` the entry was “inactive”; with `C/C(=C(\CCO)SS/C(CCO)=C(\C)N(C=O)Cc1cnc(C)nc1N)N(C=O)Cc1cnc(C)nc1N`, “inactive”; with `CC(=O)N[C@@H](CC(C)C)C(=O)O`, “inactive”.
Still for that read-out and setting: with `O=C1c2ccccc2S(=O)(=O)N1CCCCN1CCN(c2ncccn2)CC1` the entry was “inactive”.
`CC(=O)Nc1cccc(O)c1`: the Potency result was “inactive”.
Consider `CC(=O)NCc1c(I)c(NC(C)=O)c(I)c(C(=O)O)c1I`, for which the Potency entry was “inactive”.
Still for that read-out and setting: with `Cc1ccsc1/C=C/C1=NCCCN1C` the entry was “inactive”; with `C=CCSCC1Nc2cc(Cl)c(S(N)(=O)=O)cc2S(=O)(=O)N1` (stereo not drawn), “inactive”.
Take `O=C(NCCCN1CCOCC1)c1ccc(Cl)cc1`: the Potency entry is “inactive”.
The same measure, in the same setting: then `Cc1cc(OI)c(C(C)C)cc1-c1cc(C(C)C)c(OI)cc1C`, with “inactive”.
Same read-out and setting: then `CCCCCCCC(=O)OCC(O)CO` (stereo not drawn), with “inactive”; and `O=C(OOC(=O)c1ccccc1)c1ccccc1`, with “inactive”; and `NS(=O)(=O)c1ccc(C(=O)O)cc1`, with “inactive”.
As to `CN1C[C@@H]2C[C@H]1CN2c1cc2c(cc1F)c(=O)c(C(=O)O)cn2C1CC1`, the Potency entry is “inactive”.
Still for that read-out and setting: with `CCOc1cc(NC(C)=O)ccc1C(=O)OC` the entry was “inactive”; with `Cc1ccsc1C(=CCCN1CCC[C@@H](C(=O)O)C1)c1sccc1C`, “inactive”.
